27 molecules from PubChem BioAssay (NCATS) can be followed below.

Assay [1] can be described thus: qHTS of pediatric cancer cell lines to identify multiple opportunities for drug repurposing: Primary screen for MG 63 (6-TG R) cells (AID 1347105). Also: nearly all actives have a fitted effect of over 50% in size. Also: potency is read from the fitted curve at half-maximal effect. As to activity change, negative = cytotoxic: % is scaled to controls: 0 for no effect and ±100 for the full control effect. In a few lines:
(§1)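 Phenotypic viability qHTS, 48 h compound exposure, CellTiter-Glo luminescence read-out; multi-concentration dosing so that potency and efficacy derive directly from the primary screen's curves.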
A general note: qHTS replaces the single test concentration by a dilution series.

A short description of assay [2]: qHTS of pediatric cancer cell lines to identify multiple opportunities for drug repurposing: Primary screen for control Hh wild type fibroblast cells (AID 1347106).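 Also: series mostly up to about 46 µM; % is scaled to controls: 0 for no effect and ±100 for the full control effect; a drop in luminescence marks cytotoxicity and a rise apparent proliferation; nearly all actives have a fitted effect of over 55% in size.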 In a few lines: (§2)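 Viability after 48 h compound treatment at 37C, 500-1,000 cells/well, read as ATP luminescence with CellTiter-Glo. Primary screens used 11-point (MIPE, 0.78 nM-46 µM) or 8-point (NPC, 0.59 nM-46 µM) final concentrations; follow-up screens used 11-point dilutions.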

Assay [3] in a line: qHTS of pediatric cancer cell lines to identify multiple opportunities for drug repurposing: Primary screen for Rh30 cells (AID 1347107). Also: series mostly up to about 46 µM; % is scaled to controls: 0 for no effect and ±100 for the full control effect; nearly all actives have a fitted effect of over 75% in size. In a few lines:
as §2

Assay [4] can be described thus: qHTS of pediatric cancer cell lines to identify multiple opportunities for drug repurposing: Primary screen for Rh41 cells (AID 1347108).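 Also: series mostly up to about 46 µM; luminescence drop marks cytotoxic hits; nearly all actives have a fitted effect of over 70% in size.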 The method, boiled down: as §1

Inconclusive results are not listed. Unmarked numbers belong to inactive results. The source made the active and inactive calls. Calls follow the shape of the dose curve; as a rule, active = well fitted curve in the direction sought with a large enough effect; inconclusive = small, poorly fitted or top-dose-only effect, or another doubt; inactive = no such curve, though single readings can be large; an effect the other way counts as inactive or inconclusive.

Regarding `NS(=O)(=O)c1cc(C(=O)O)cc(N2CCCC2)c1Oc1ccccc1`, the Potency entry in assay [1], in assay [2], in assay [3] and in assay [4] was “inactive” throughout.
In the case of `COc1ccc(/C=N/NC(=O)c2ccncc2)cc1OC`, the Potency result in assay [1], in assay [2], in assay [3] and in assay [4] was “inactive” each time.
With `CN(C)CCC[C@@]1(c2ccc(F)cc2)OCc2cc(C#N)ccc21`, the Potency result in assay [1], in assay [2], in assay [3] and in assay [4] was “inactive” throughout.
In the case of `CC(=O)OC[C@H]1O[C@@H](n2ncc(=O)[nH]c2=O)[C@H](OC(C)=O)[C@@H]1OC(C)=O`, the Potency result in assay [1], in assay [2], in assay [3] and in assay [4] was “inactive” each time.
Consider `COc1ccc2c(c1)c1c3n2CCN(C)C3=NCC1`, for which the Potency entry in assay [1], in assay [2], in assay [3] and in assay [4] was “inactive” each time.
Turning to `C/C=C/C=N/NC(=O)c1ccncc1`, the Potency entry in assay [1], in assay [2], in assay [3] and in assay [4] was “inactive” throughout.
Turning to `COC(=O)C(c1ccccc1Cl)N1CCc2sccc2C1` (stereo not drawn), the Potency entry in assay [1], in assay [2], in assay [3] and in assay [4] was “inactive” in each case.
For `N=C(N)N1CCc2ccccc2C1`, the activity change, negative = cytotoxic in assay [1] is -18.3% [at 4.84 µM]; in assay [2], -9.54% [at 4.84 µM]; in assay [3], 7.74% [at 4.84 µM]; in assay [4], 1.21% [at 4.84 µM].
For the molecule `CC[C@H](c1ccc(O)cc1)[C@@H](CC)c1ccc(O)cc1`, the Potency in assay [1] is 13.3 µM (active). Also, the Potency result in assay [2], in assay [3] and in assay [4] was “inactive” throughout.
Consider `Cc1cccc(C)c1NC(=O)CN1CCCC1`, for which the Potency result in assay [1], in assay [2], in assay [3] and in assay [4] was “inactive” throughout.
Consider `C[C@@H](O)[C@H]1C(=O)N2C(C(=O)O)=C([C@H]3CCCO3)S[C@H]12`, for which the Potency result in assay [1], in assay [2], in assay [3] and in assay [4] was “inactive” each time.
`O=[N+]([O-])c1cccc(S(=O)(=O)NCCNS(=O)(=O)c2cccc([N+](=O)[O-])c2)c1`: the Potency entry in assay [1], in assay [2], in assay [3] and in assay [4] was “inactive” throughout.
`CC(=O)O[C@H]1C[C@@H]2CC[C@@H]3[C@H](CC[C@@]4(C)[C@H]3C[C@H]([N+]3(C)CCCCC3)[C@@H]4OC(C)=O)[C@@]2(C)C[C@@H]1N1CCCCC1`: the Potency entry in assay [1], in assay [2], in assay [3] and in assay [4] was “inactive” in each case.
With `Cc1ccc(-c2ncc(Cl)cc2-c2ccc(S(C)(=O)=O)cc2)cn1`, the Potency result in assay [1], in assay [2], in assay [3] and in assay [4] was “inactive” in each case.
On to `CC(O)Cn1cnc2c1c(=O)n(C)c(=O)n2C` (stereo not drawn), for which the Potency result in assay [1], in assay [2], in assay [3] and in assay [4] was “inactive” throughout.
On to `O=C(O)Cc1csc(-c2ccc(Cl)cc2)n1`, for which the Potency result in assay [1], in assay [2], in assay [3] and in assay [4] was “inactive” throughout.
Turning to `CC(=O)OCC(=O)[C@H]1CC[C@H]2[C@@H]3CCC4=CC(=O)CC[C@]4(C)[C@H]3CC[C@]12C`, the Potency entry in assay [1], in assay [2], in assay [3] and in assay [4] was “inactive” in each case.
Take `O=C(Nc1ccc([N+](=O)[O-])cc1)Nc1ccc([N+](=O)[O-])cc1`: the Potency entry in assay [1], in assay [2], in assay [3] and in assay [4] was “inactive” in each case.
Take `CC(C)(Cc1c[nH]c2ccccc12)NCC(O)COc1ccccc1C#N` (stereo not drawn): the Potency result in assay [1], in assay [2], in assay [3] and in assay [4] was “inactive” each time.
In the case of `CCN(CC)CCNC(=O)COc1ccc(OC)cc1`, the Potency entry in assay [1], in assay [2], in assay [3] and in assay [4] was “inactive” in each case.
Regarding `CCCN(CCC)S(=O)(=O)c1ccc(C(=O)O)cc1`, the Potency entry in assay [1], in assay [2], in assay [3] and in assay [4] was “inactive” throughout.
With `CN(C)CCOC(c1ccc(Cl)cc1)c1ccccn1` (stereo not drawn), the Potency entry in assay [1], in assay [2], in assay [3] and in assay [4] was “inactive” each time.
As for `COc1ccc(CCN(C)CCCN2CCc3cc(OC)c(OC)cc3CC2=O)cc1OC`, the Potency entry in assay [1], in assay [2], in assay [3] and in assay [4] was “inactive” in each case.
Regarding `CC(C)=CCOc1ccc(/C=C/C(=O)c2ccc(OCC=C(C)C)cc2OCC(=O)O)cc1`, the Potency in assay [1] is 33.5 µM (active). Further, the Potency result in assay [2], in assay [3] and in assay [4] was “inactive” throughout.
Turning to `COc1ccc(S(=O)(=O)N2c3ccc(Cl)cc3[C@@](O)(c3ccccc3Cl)[C@H]2C(=O)N2CCC[C@@H]2C(N)=O)cc1OC`, the Potency result in assay [1], in assay [2], in assay [3] and in assay [4] was “inactive” each time.
For `NC(=O)C1(N2CCCCC2)CCN(CCCC(=O)c2ccc(F)cc2)CC1`, the Potency result in assay [1], in assay [2], in assay [3] and in assay [4] was “inactive” throughout.
`N#CCC(=O)NN`: the Potency result in assay [1], in assay [2], in assay [3] and in assay [4] was “inactive” each time.
